Fluor 339 460: intrinsic fluorescence of library compounds, ex339/em460 – biochemical, MLSMR library, data from DPM-DC assay, artefact control, profiling panel; 65,000 tested, 5.5% active; AID 709, 2007; fluorescence fold increase at 10 µM; compound autofluorescence, ex339/em460 nm, NADH buffer; hits give high values; 1 = no-compound wells, NADH background;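 active = at 10 µM, mean starting fluorescence two-fold or more over control wells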;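 note: signal is the first read of a kinetic run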
MK inhibit: S. pneumoniae MK inhibitors, primary screen, biochemical, PK/LDH-coupled NADH absorbance. mevalonate kinase [Streptococcus pneumoniae D39]. purified MK, PK/LDH-coupled NADH absorbance 340 nm. inhibition, % at 10 µM. 65,000 tested, 0.48% active. AID 555, 2006;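 active = ranked among the strongest by inhibition in the single 10 µM screen, a fixed top-ranked set picked for dose follow-up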
PMK inhibit: S. pneumoniae PMK inhibitors, primary screen, biochemical, mevalonate pathway, pilot trial included; phosphomevalonate kinase (Streptococcus pneumoniae D39); purified PMK, PK/LDH-coupled NADH absorbance 340 nm; inhibition, % at 10 µM; 65,000 tested, 0.49% active; AID 539, 2006;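 active = top-ranked compounds by inhibition in the single 10 µM screen, taking a fixed number of the strongest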;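 note: 0% = full reaction with DMSO carrier and 100% = background rate without enzyme reaction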
A340 absorber: compound light absorbance at 340 nm, profiling panel, artefact control, biochemical, MLSMR library, data from PS, PMK, MK assays | 65,000 tested, under 10 active | fold change at 10 µM | compound absorbance at 340 nm, fold over control | AID 708, 2007;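 active = at 10 µM dose, initial 340 nm absorbance at least 2 fold that of control wells; inactive = change under 2 fold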;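 note: initial absorbance extrapolated from kinetic A340 decline of NADH oxidation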
NADH enzymes: inhibitors of PK/LDH coupling enzymes, profiling panel, artefact control, biochemical, MLSMR library. coupled PK/LDH NADH assays, four targets. IC50, µM (highest dose often 10 µM), for the others: top-dose inhibition. 65,000 tested, 0.02% active;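 active = single-dose screening hits from any of four coupled enzyme assays that gave an IC50 when retested across doses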;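 note: the DPM-DC format reads NADH fluorescence rather than 340 nm absorbance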
DPM-DC inhibit: S. pneumoniae DPM-DC inhibitors, primary screen, biochemical, PK/LDH-coupled NADH fluorescence. diphosphomevalonate decarboxylase (Streptococcus pneumoniae D39). purified DPM-DC. calls only at 10 µM. 65,000 tested, 0.49% active. AID 556, 2006;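 active = the 320 compounds with the highest percent inhibition in the single-dose primary screen, excluding strongly autofluorescent ones, cut at about 32% in these data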;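 note: kinetic rate of NADH fluorescence loss reporting ADP formed by the decarboxylase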
* hit, by the source's call; i = inactive; · = not tested or not shown; + = active, no number. The list is not random: actives were taken first. Their share in the collection is about 6.8%.

SMILES	Fluor 339 460	MK inhibit	PMK inhibit	A340 absorber	NADH enzymes	DPM-DC inhibit
CCCn1c(C)nc2c(c1=O)c1nc3ccccc3nc1n2CCC1=CCCCC1	3.8*	10	0	1.1	5%	·
CS(=O)(=O)c1nc(-c2cccs2)cc(C(F)(F)F)n1	2.2*	5	0	1.2	3%	·
CCOc1ccc2nc(NCCNC(=O)C(C)C)c(C)cc2c1	4.7*	9	11	1	10%	·
C=CCn1c(O)c(C2=c3ccccc3=NC2=O)sc1=Nc1ccc(O)cc1	1.1	6	4	1.1	3%	i
CCN(CC)CCNC(=O)CS(=O)Cc1nc(-c2ccc(C)cc2)oc1C (stereo not given)	0.7	3	3	1	11%	i
Cc1ccc(Cl)cc1N1CCN(C(=O)CCS(=O)(=O)c2cccc3nonc23)CC1	1.1	10	0	1.1	3%	i
COCCn1c(=NC(=O)CSC(C)=O)sc2cc(OC)ccc21	1.4	5	4	1.1	13%	i
COc1ccc2[nH]c3ccccc3c2c1	1.4	0	12	0.97	4%	i
COCC(=O)NCCNc1nc2ccc(C)cc2cc1C	3.5*	0	13	1.1	7%	·
COc1ccc(CCNc2oc(-c3ccc(OC)c(OC)c3)nc2C#N)cc1	3.9*	8	0	1.1	4%	·
Nc1nc2nccc(-c3ccc(Cl)cc3)n2n1	3.8*	7	17	1.1	12%	·
Cc1nc2ccc3nc(NC(=O)c4ccco4)sc3c2s1	1.3	1	30*	1.2	12%	i
COc1ccc(N(CC(=O)Nc2cc(OC)ccc2OC)S(C)(=O)=O)cc1	1.1	51*	0	1	17%	i
c1ccc(-c2nc3nonc3nc2-c2ccccc2)cc1	1.1	6	9	1.1	5%	i
Cc1ccc2c(N)c(C)ccc2c1	3.7*	9	11	1	10%	·
Cc1nn(-c2ccccc2)c2sc(C(=O)C(C#N)c3ccccn3)cc12 (stereo not given)	1.3	0	11	1	4%	i
Cc1ccc2cc(CN(C)C(=O)C3CCCO3)c(=O)[nH]c2c1 (stereo not given)	1.4	12	2	1	5%	i
N#Cc1nc(-c2ccccc2F)oc1NCc1cccc2c1OCO2	1.7	4	0	1	1%	i
Cc1ccc2cc3cc(C(=O)NCc4ccc5c(c4)OCO5)oc3nc2c1	5.2*	2	1	1.1	2%	·
CC(C)Cc1[nH]c(=O)c(C#N)c2c1CCCC2	1.4	0	6	1.1	2%	i
CC(C)(C)C1CCc2[nH]c3ccccc3c(=O)c2C1 (stereo not given)	1.2	0	0	1.1	0%	i
CCOc1ccccc1NC(=O)NC1CC2CCCC(C1)N2Cc1nnnn1CCc1ccccc1 (stereo not given)	1.1	9	0	0.98	3%	i
Cc1ccc2c(c1)c1c(n2CC2COC(C)(C)O2)C(=O)CCC1 (stereo not given)	2.2*	9	1	1	5%	·
COC(=O)C1=CN(C)C=C(C(=O)OC)C1c1ccccc1Cl	3.9*	11	5	1.1	8%	·
O=C(NCc1ccccc1)N(Cc1nc2ccccc2c(=O)[nH]1)C1CCCC1	3.8*	10	5	1	8%	·
SMILES	Fluor 339 460	MK inhibit	PMK inhibit	A340 absorber	NADH enzymes	DPM-DC inhibit
CCn1cc(C(=O)NCc2ccccn2)c(=O)c2cc(F)c(N3CCN(C)CC3)cc21	1.9	3	1	1.1	5%	i
CCOc1ccc(Nc2cc(C)nc(N3CCOCC3)n2)cc1	1	9	10	0.99	7%	i
Cc1ccc(S(=O)(=O)Nc2nc3ccccc3nc2NCc2ccco2)cc1C	2.1*	6	11	1.1	10%	i
O=C(Nc1cccc(-c2cnc3ccccc3n2)c1)c1ccco1	1.1	0	0	1.1	2%	i
COc1ccc(NC(=O)c2cnc3ccccn3c2=O)cc1OC	1	9	2	1.1	6%	i
Clc1ccc2nc(NC3=NCN(CCN4CCOCC4)CN3)nc(-c3ccccc3)c2c1	2.2*	14	14	1	17%	i
CCOC(=O)C1CCN(Cc2ccc(F)c(Br)c2)CC1	0.98	51*	9	1	6%	i
CCOC(=O)C1CCCN(Cc2ccc(O)c(OC)c2)C1 (stereo not given)	1.1	30	0	1.1	10%	i
CC(C)OCCCNC(=O)CN1C(=O)CC(C)(C)S(=O)(=O)c2ccccc21	0.94	44*	0	1	17%	i
N=c1c(S(=O)(=O)c2ccc(Cl)cc2)cc2c(=O)n3ccccc3nc2n1CCN1CCOCC1	5*	·	0	1	0%	·
O=S(=O)(c1ccc(S(=O)(=O)N2CCCC2)cc1)N1CCCCCC1	1	0	11	1	6%	i
CCN(CC)CCNC(=O)c1nn(-c2ccc(C)cc2)c(=O)c2c1c1ccccc1n2C	3.1*	6	4	1	8%	i
Fc1ccc2[nH]c3c(N4CCN(c5ccccc5)CC4)ncnc3c2c1	1.3	0	2	1.1	1%	i
CC1=C(SCCC#N)S/C(=C2\SC(C)=C(SCCC#N)S2)S1	1.1	9	8	1.1	6%	i
COc1ccc(OC)c(-n2c(-c3cccc(O)c3)n[nH]c2=S)c1	1.2	66*	0	1	27%	i
CCc1ccc2[nH]c(=O)c(CN(CCN3CCCC3)C(=O)NC3CCCCC3)cc2c1	1.6	0	16	0.98	6%	i
COc1ccc(CCNC(=O)c2ccc3nc(-c4ccco4)c(-c4ccco4)nc3c2)cc1OC	2.4*	27	15	1	19%	i
CC(CCO)Nc1nc2c(c(=O)n(C)c(=O)n2C)n1Cc1cccc(Br)c1 (stereo not given)	1.1	4	3	1	7%	i
O=C(O)c1cc(NCc2ccc3c(c2)OCO3)ccc1N1CCOCC1	2.5*	10	1	1	4%	i
CCOC(=O)C1CCCN(C(=O)c2c(-c3ccccc3Cl)noc2C)C1 (stereo not given)	1.1	3	0	1	1%	i

High-throughput results as filed in PubChem BioAssay.
